Consider 89 molecules from PubChem BioAssay AID743279 (National Center for Advancing Translational Sciences (NCATS), 2014).

Hit rate of the full screen: of about 360,000 compounds, about 17,000 (4.7%) were called active. Inconclusive results (about 5%) are left out. Rule as the data show it: active = activity change below about -50%; inconclusive = mostly about -30% to -49%; inactive = weaker than that. The sample as a whole holds a higher share of actives than the screen did.
% is scaled to controls: 0 for no effect and ±100 for the full control effect.

This assay in a line: qHTS for Inhibitors of Inflammasome Signaling: IL-1-beta AlphaLISA Primary Screen. The settings on record: THP-1 LPS/ATP IL-1B secretion, 16 h; at 57.5 µM, stronger effect = lower value. The gist of the method:
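THP-1 cells pretreated 1 hr with compounds (up to 57.5 uM final), then stimulated with LPS (250 ng/mL final) plus ATP (1.25 mM final); secreted IL-1B measured by AlphaLISA after 16 hr, decreased signal indicating inhibition.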
On the technique in general: In qHTS, concentration-response curves come from the screen itself.
Turning to `CC(=C/c1ccccc1)/C=N/NC(=O)c1cc(C)oc1C`, the activity change was -1.83% (inactive).

As for `CCN(CC)C(=O)C(C)N1c2cccc3cccc(c23)S1(=O)=O` (centres undefined), the activity change was 13.2% (inactive).

Take `COc1cccc(-n2nc(C(=O)N3CCN(Cc4ccccc4)CC3)c3ccccc3c2=O)c1`: the activity change is -16.4% (inactive).

Take `NS(=O)(=O)c1ccc(NC(=O)COC(=O)c2c3c(nc4ccccc24)/C(=C\c2ccc4c(c2)OCO4)CCC3)cc1`: the activity change was -62.6% (active).

For the molecule `COc1cccc(C(O)Cc2nc3ccccc3n2C)c1OC` (centres undefined), the activity change was 11.4% (inactive).

On to `Clc1cccc(N=C2NN=C(c3ccc4c(c3)OCCO4)CS2)c1`, for which the activity change was -71.7% (active).

As to `Cc1nn(CCOc2ccccc2)c(=O)n1-c1ccccc1F`, the activity change is -5.73% (inactive).

With `Cc1ccccc1CN1C(=O)CSCC1(C)C(=O)Nc1c(C)cccc1C` (centres undefined), the activity change was -3.26% (inactive).

As to `O=C(NC1CCCCC1)C(c1cc2ccccc2o1)n1c(=O)c(-c2ccco2)nc2ccccc21` (centres undefined), the activity change is -2.14% (inactive).

With `O=C(Nc1cc(-c2nc3ncccc3o2)ccc1Cl)c1ccco1`, the activity change is 4.47% (inactive).

As to `O=C1C[C@@H]2c3c(cccc3CN1Cc1ccccc1)C[C@@H](O)[C@H]2O`, the activity change is 16.3% (inactive).

As to `Cc1ccc(S(=O)(=O)N(CC(=O)Nc2cccnc2)c2ccc(Br)cc2)cc1`, the activity change is -14.5% (inactive).

Turning to `COc1ccccc1C(=O)Nc1ccc(NC(=O)c2ccco2)c(C)c1`, the activity change is -55.2% (active).

Turning to `Cc1cccc(Nc2ccccc2C(=O)NCc2ccco2)c1C`, the activity change is 3.14% (inactive).

In the case of `COc1cccc(-c2nn(-c3ccccc3)cc2/C=C(\C#N)C(=O)NCCCn2ccnc2)c1`, the activity change is -84% (active).

For `Cc1ccc(NC(=S)NC(NC(=O)Cc2cccc3ccccc23)C(Cl)(Cl)Cl)cc1` (centres undefined), the activity change was 1.31% (inactive).

Take `COC(=O)c1ccc2nc(C3CCCCC3)c(Cc3cccc(F)c3)n2c1`: the activity change is 20.9% (inactive).

Consider `COc1ccc(C(CCN(Cc2ccc(OC)c(OC)c2)C(=O)CCl)c2ccccc2)cc1` (centres undefined), for which the activity change is -101% (active).

With `Cc1nn(-c2ccccc2)c2c1c(C)c(CCC(=O)NCC1CCCO1)c(=O)n2C` (centres undefined), the activity change is -20.2% (inactive).

Turning to `CCNC(=O)C1(C)CCCN(C(=O)c2c(C)noc2C)C1` (centres undefined), the activity change was 25% (inactive).

On to `CCn1ccnc1CNC(=O)CC1C(=O)NCCN1Cc1ccc(F)cc1Cl` (centres undefined), for which the activity change was -0.584% (inactive).

Take `Cc1ccc(-c2noc(CSc3nnc(-c4cccs4)n3C)n2)cc1`: the activity change is 34.2% (inactive).

Consider `CN(CC(=O)NCc1ccc2c(c1)OCO2)CC(=O)Nc1ccc(F)c(F)c1F`, for which the activity change is -7.29% (inactive).

As to `COc1ccc(/C=C/C(=O)NC(=S)N2CCCC(C(N)=O)C2)cc1` (centres undefined), the activity change is -22.6% (inactive).

With `CCOC(=O)c1c(Cc2ccc(Cl)cc2)c[nH]c1C`, the activity change is -74.6% (active).

On to `N/C(=N\OC(=O)Cc1ccc([N+](=O)[O-])cc1)c1ccccn1`, for which the activity change is -21.1% (inactive).

As for `O=C(Cc1ccc(S(=O)(=O)N2CCOCC2)s1)NCCC(c1ccccc1)c1ccccc1`, the activity change was 17% (inactive).

Consider `COc1ccc(N2CCC(CNC(=S)Nc3c(C)cccc3C)C2)cc1` (centres undefined), for which the activity change was -82.6% (active).

In the case of `Cc1[nH]c2ccccc2c1C(=O)C(=O)NCc1nnnn1-c1cccc(F)c1`, the activity change is 10.9% (inactive).

`CC1(C)OC(=O)C2=C(C[C@@H](C3CC3)O[C@H]2CCc2cccc(Cl)c2)O1`: the activity change was 24.6% (inactive).

Consider `Cc1cc2nc(-c3ccco3)c(Cc3cccc(F)c3)n2c(C)c1Br`, for which the activity change was 5.29% (inactive).

Turning to `C=CCn1c2ccccc2c2nnc(SC(CC)C(=O)Nc3nc(C)c(C(=O)OCC)s3)nc21` (centres undefined), the activity change is -24.9% (inactive).

As to `COc1ccc(S(=O)(=O)N2CCSCC2)cc1`, the activity change is 0% (inactive).

For `Cc1ccc(-c2noc(CSc3nnc(-c4ccncc4)n3-c3ccc(F)cc3)n2)cc1`, the activity change was -15.2% (inactive).

For the molecule `CC(C)(O)C1=C[N+](=O)CC=C1`, the activity change was 16.1% (inactive).

In the case of `CCCc1nc2oc3c(=O)[nH]cnc3c2c2c1COC(C)(C)C2`, the activity change was 17.7% (inactive).

As for `Cc1ccc(Nc2c(O)nc[nH]c2=O)cc1C`, the activity change is 13.4% (inactive).

As for `N#Cc1ccc(/C=C2\CCn3c2nc2cc(C(=O)O)ccc2c3=O)cc1`, the activity change was -13.5% (inactive).

As for `OCCC1CN(Cc2cccc(OC3CCCC3)c2)CCN1Cc1ccsc1` (centres undefined), the activity change is -20.7% (inactive).

`Nc1nc2c(ncn2[C@@H]2O[C@H](CNS(=O)(=O)N3CCc4ccccc4C3)[C@@H](O)[C@H]2O)c(=O)[nH]1`: the activity change was 0.653% (inactive).

In the case of `C[C@H]1CN([C@@H](C)CO)S(=O)(=O)c2ccc(Br)cc2O[C@H]1CN(C)C(=O)c1cnccn1`, the activity change is 7.37% (inactive).

For the molecule `CNCC[C@H](Oc1ccc(C(F)(F)F)cc1)c1ccccc1`, the activity change was -68.4% (active).

As for `CN(Cc1ccccc1)C(=O)COC(=O)/C=C/c1ccc2c(c1)OCO2`, the activity change is -60.4% (active).

On to `COC(=O)c1ccc2nc(-c3ccc(OC)c(OC)c3)c(Cc3ccccc3)n2c1`, for which the activity change is -9.54% (inactive).

Consider `Cc1ccc(C)n1NC(=O)c1ccc([N+](=O)[O-])cc1`, for which the activity change is -5.32% (inactive).

In the case of `COCCNC(=O)C1C(=O)Nc2ccccc2C(=O)N1c1ccc2c(c1)OCCO2` (centres undefined), the activity change is 23.8% (inactive).

Regarding `O=C(NCc1ccccc1)C(c1ccc(F)cc1)N1CCN(C(=O)C2CCCO2)CC1` (centres undefined), the activity change is 0% (inactive).

Take `CC1(C(=O)Nc2ccc3c(c2)OCCO3)CN(S(C)(=O)=O)CC(=O)N1Cc1cccc(F)c1` (centres undefined): the activity change is -9.42% (inactive).

In the case of `COC(=O)Cn1nc(-c2ccccc2)c2cc(Cl)ccc21`, the activity change was -6.25% (inactive).

`CCOC(=O)c1cc2cc3ccccc3cc2oc1=O`: the activity change was -12.5% (inactive).

For the molecule `O=C(CN1CCN(C(=O)c2ccco2)CC1)Nc1ccc2c(c1)OCO2`, the activity change was 21.4% (inactive).

For `Brc1ccc2nc(-c3ccccc3)c(Cc3ccccc3)n2c1`, the activity change is 28.2% (inactive).

Consider `CCOC(=O)C1(CCOc2ccccc2)CCN(C(=O)c2cncs2)CC1`, for which the activity change was -28.5% (inactive).

Turning to `COc1ccc(OCc2cc(C(=O)N3CCCC3)no2)c2ccccc12`, the activity change is 0% (inactive).

In the case of `COc1ccc(CN2CCN(Cc3cn(C)nc3-c3ccccc3)CC2CCO)c(C)c1C` (centres undefined), the activity change is -57.9% (active).

As to `CC(=O)OCC(=O)C1(O)CCC2C3CC(C)C4=CC(=O)CCC4(C)C3C(O)CC21C` (centres undefined), the activity change is -59.6% (active).

As for `O=C(Nc1cccc(-c2nc3ncccc3o2)c1)c1ccco1`, the activity change was -57% (active).

Regarding `OC(c1ccc(F)cc1)c1ncc(-c2cccc(C(F)(F)F)c2)[nH]1` (centres undefined), the activity change is -20.2% (inactive).

On to `CCOc1ccccc1NC(=S)C(=C([O-])c1ccc2c(c1)OCCO2)[n+]1ccc(CC)cc1`, for which the activity change is 3.49% (inactive).

With `CC(=O)OC1CCC2(C)C(=CCC3C4CC(=O)N(O)C(=O)C4(C)CCC32)C1` (centres undefined), the activity change was -9.48% (inactive).

Take `COc1ccc(C=C2CCC3C(CCCC34OCCO4)C2=O)cc1` (centres undefined): the activity change was -24.6% (inactive).

Take `CS(=O)(=O)/C(C#N)=C/c1cccn1S(=O)(=O)c1ccc([N+](=O)[O-])cc1`: the activity change was -25.1% (inactive).

Turning to `CCCNC(=O)C1CC(=O)N(c2ccc(OCc3ccccc3)cc2)C1` (centres undefined), the activity change is 18% (inactive).

`CC(C)(C)OC(=O)N1CCN(C(=O)c2[nH]c(C(F)(F)F)nc2-c2ccccc2)CC1`: the activity change is 13.4% (inactive).

As for `CCN(CC)CCNC(=O)C1c2ccccc2C(=O)N(C)C1c1cn(C)c2ccccc12` (centres undefined), the activity change is 6.05% (inactive).

`CC(C)c1cccc(-c2csc(C(O)c3ccccc3)n2)c1` (centres undefined): the activity change was 43.6% (inactive).

As for `COc1ccc(C(=O)NCC(c2ccco2)N2CCc3ccccc32)cc1OC` (centres undefined), the activity change was -0.703% (inactive).

As to `CCCNC(=O)C1(C)CCN(Cc2ccc(Cl)c(Cl)c2)C1` (centres undefined), the activity change was 17.3% (inactive).

For `O=C(CSc1ncn[nH]1)Nc1nsc(-c2ccccc2)n1`, the activity change was 10.9% (inactive).

`CC(=O)c1ccccc1NC(=O)COC(=O)C1COc2ccccc2O1` (centres undefined): the activity change is 22.8% (inactive).

For the molecule `COC1=CC(=O)OC(C)(c2ccccc2)C1` (centres undefined), the activity change was 9.74% (inactive).

For `CCOC(=O)C1CCCN(C(=O)Cn2ncc3c(=O)oc4ccc(C)cc4c32)C1` (centres undefined), the activity change is 2.35% (inactive).

Take `C[C@H](O)[C@@H]1C(=O)N2CCc3c([nH]c4ccccc34)[C@@H]2C[C@@H]1N(C)C(=O)Nc1ccc(F)cc1`: the activity change is -16.5% (inactive).

`Cc1cccc(-n2ncc(C#N)c2-n2cccc2)c1`: the activity change was 28.7% (inactive).

On to `N#Cc1cccc(NC(=O)COC(=O)c2ccccc2C(=O)c2ccc(Cl)c([N+](=O)[O-])c2)c1`, for which the activity change was -112% (active).

In the case of `CN(C(=O)c1cccc(NC(=O)Cc2cccc(NC(=O)C3CCCN(C(=O)C4CC4)C3)c2)c1)C1CCC1` (centres undefined), the activity change was 0% (inactive).

Turning to `O=C1OCCC1=COCCCCOC=C1CCOC1=O`, the activity change was 2.81% (inactive).

On to `CC(=O)Nc1cccc(OCC(=O)/C=C2\N(C)c3ccccc3C2(C)C)c1`, for which the activity change is -82% (active).

Take `CC(C)c1ccc(/C=C/C(=O)NCCCN2CCOCC2)cc1`: the activity change was -1.14% (inactive).

`Cc1ccc(S(=O)(=O)N2CCN(C(=O)COC(=O)/C=C/c3cccc(Cl)c3)CC2)c(C)c1`: the activity change is 23.3% (inactive).

As for `Cc1cc(Nc2ccc(Br)cc2)nc2ccccc12`, the activity change is -5.96% (inactive).

Turning to `O=C(Nc1cccc(Cc2ccccc2)c1)Nc1ccc2nc([C@@H]3O[C@H](CO)[C@@H](O)[C@H](O)[C@H]3O)[nH]c2c1`, the activity change is 33.4% (inactive).

For the molecule `Cc1ccc2cccc([N+](=O)[O-])c2n1`, the activity change is 15% (inactive).

With `O=C1NC(Cc2ccccc2)c2nc3ccc(Br)cc3c(=O)n2-c2cc3ccccc3cc21` (centres undefined), the activity change was -12% (inactive).

Take `O=C1NC(=O)C(CCc2ccccc2)(c2ccccc2)N1` (centres undefined): the activity change was -4.4% (inactive).

On to `NC1=CC(=O)C(=O)c2cccnc21`, for which the activity change was -59.7% (active).

Take `CCCCn1c(N)c(N(CCOC)C(=O)c2cccc(OCc3ccccc3)c2)c(=O)[nH]c1=O`: the activity change was -4.76% (inactive).

On to `N#CC1(Nc2ccc3c4c(cccc24)CC3)CCCCC1`, for which the activity change was 0% (inactive).

Consider `CSc1ccccc1NC(=O)CN(C)CC(=O)Nc1cccc(Br)c1`, for which the activity change is -74.1% (active).
